Hits are enriched below; roughly 1.2% of the tested compounds scored in any of these assays.
Rv3671c protease: inhibitors of M. tuberculosis serine protease Rv3671c | P9WHR9 | inhibition, % at 5.96 µM | actives 0.048% (n = 320,000) | AID 2606;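 also: extracellular domain of Rv3671c used as enzyme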
PrP 5UTR inh: inhibition of PrP 5' UTR reporter expression | inhibition, % (concentration not given with the values) | AID 488862 | actives 0.35% (n = 340,000) | cell-based PrP 5' UTR mRNA reporter, plate reader; in the data active = inhibition above about 52%
PrPC surface inh: reduces human prion protein on the cell surface | actives 0.43% (n = 370,000) | P04156 | AID 720596 | inhibition, % at 13.8 µM | cell surface PrPC, TR-FRET read-out; in the data active = inhibition above about 24%
PriA SSB inh: blocks PriA binding to SSB C-terminal tail; inhibition, % at 33 µM; AID 1272365; AlphaScreen SSBct-PriA binding, biotinylated peptide; actives 0.6% (n = 430,000); in the data active = inhibition mostly above about 37%, no sharp cut-off; inactive = mostly below about 20%
FadD28 FP inh: M. tuberculosis FadD28 bisubstrate binding inhibition; FadD28 bisubstrate probe binding, fluorescence polarization; actives 0.22% (n = 360,000); inhibition, % at 12.5 µM; in the data active = inhibition above about 8.5%, passing the limit was not always enough; inconclusive = no clear call, values can overlap the other calls
Mtb UGM inh: blocks M. tuberculosis UGM enzyme | P9WIQ1 | purified UGM, fluorescence polarization probe displacement | inhibition, % at 10 µM | actives 0.06% (n = 320,000); in the data active = inhibition above about 10%, passing the limit was not always enough; inconclusive = no clear call, values can overlap the other calls
Target sequence (P9WIQ1 whole entry, looked up): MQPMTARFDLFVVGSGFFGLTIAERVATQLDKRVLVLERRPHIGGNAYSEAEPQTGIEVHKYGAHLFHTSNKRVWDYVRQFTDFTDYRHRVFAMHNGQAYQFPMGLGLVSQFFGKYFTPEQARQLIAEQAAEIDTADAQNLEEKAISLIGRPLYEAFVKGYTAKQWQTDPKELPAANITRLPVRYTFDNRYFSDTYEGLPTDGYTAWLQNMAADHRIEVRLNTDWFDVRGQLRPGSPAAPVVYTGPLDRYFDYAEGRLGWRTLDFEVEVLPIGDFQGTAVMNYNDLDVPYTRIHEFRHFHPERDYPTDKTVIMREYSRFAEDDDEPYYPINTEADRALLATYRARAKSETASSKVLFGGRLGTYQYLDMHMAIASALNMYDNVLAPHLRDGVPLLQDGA
Rv3671c confirm: Rv3671c protease inhibition, confirmation; actives 40% (n = 140); inhibition, % at 5.96 µM; shares compounds with Rv3671c protease
Numbers stand for hits; - = inactive; ? = inconclusive; . = no result shown; ! = not confirmed by another sample. Rule as the data show it, unless noted: active = inhibition above about 38%; inactive = the rest.

SMILES	Rv3671c protease	PrP 5UTR inh	PrPC surface inh	PriA SSB inh	FadD28 FP inh	Mtb UGM inh	Rv3671c confirm
COc1ccc(C(=O)NCc2cn3ccsc3n2)cc1	.	.	.	-	.	.	.
NC(Cc1ccc(Cl)cc1)c1csc(NC(=O)NCCc2ccccc2)n1 (centres undefined)	.	.	-	.	-	.	.
O=C(N/N=C/c1c(O)ccc2ccccc12)Nc1ccccc1	40	.	-	.	.	-	56
O=S(=O)(c1cccnc1)N1CCCCC(c2ccc(F)cc2)C1 (centres undefined)	.	.	.	-	.	.	.
CSC[C@@H]1NC(=S)N(c2ccc(C)cc2)C1=O	91	-	-	-	-	-	83
CCOc1ccc(OCCNC(=O)c2cccc([N+](=O)[O-])c2C)cc1	.	.	.	-	.	.	.
CC(=O)N1CCN(C(=O)Cc2cc(=O)[nH]c(SCc3cccc(Cl)c3)n2)CC1	.	.	.	-	.	.	.
CCNc1ccc2noc3c2c1C(=O)c1ccccc1-3	130	-	-	-	52	12	126
O=C(COc1ccccc1[N+](=O)[O-])Nc1cccnc1	-	-	-	-	-	-	.
CCC(C)OC(=O)n1ccc(C(=O)Nc2nccs2)n1 (centres undefined)	55	-	-	-	-	-	49
O=C(NC(=S)Nc1ccccc1N1CCOCC1)c1ccc([N+](=O)[O-])cc1	-	-	-	-	-	-	.
O=C1c2ccccc2-c2onc3ccc(NCc4ccco4)c1c23	106	-	.	78	12	12	81
O=C(CSc1c(F)c(F)cc(F)c1F)Nc1ccc(C2SCCS2)cc1	164	-	-	-	-	-	-
Cc1ccc(S(=O)(=O)Nc2c(S(=O)(=O)c3ccc(C)cc3)c3nc4ccccc4nc3n2Cc2ccccc2)cc1	.	.	.	-	.	.	.
CC1=NN(c2ccccc2)C(=O)/C1=C/c1c(O)n(-c2ccc(F)c(Cl)c2)[nH]c1=O	48	.	.	.	.	-	-
CC(=O)c1ccc(S(=O)(=O)Nc2cccc(-c3ccc4nncn4n3)c2)cc1	56	-	-	-	-	-	-
CC(=O)Oc1ccc2c(c1)Oc1cc(OC(C)=O)ccc1C21OC(=O)c2ccccc21	122	-	.	-	41	?	123
Cc1ccc(Nc2c(-c3ccc(N4CCOCC4)cc3)nc3ncccn23)cc1C	-	-	-	-	-	-	.
CC1CCCN(c2ccc(C(=O)NCc3ccc4c(c3)OCO4)cc2[N+](=O)[O-])C1 (centres undefined)	-	-	-	-	-	-	.
CC1=C(C(N)=O)C(c2cccs2)n2nc(-c3cccc(C)c3)nc2N1 (centres undefined)	43	-	-	-	-	-	52
Cc1ccc(N2C(=O)CS/C2=C(\C(Cl)=C(Cl)Cl)[N+](=O)[O-])cc1	-	-	-	-	-	-	.
COC(=O)Cc1[nH]nc2c1C(c1cc(OC)c(OC)c(OC)c1)C(C#N)=C(N)O2 (centres undefined)	40	-	-	-	-	-	-
Cc1ccc(C(=O)NC(CCc2ccccc2)C(=O)O)cc1 (centres undefined)	.	-	-	-	-	.	.
COc1ccc(OC)c(-c2oc3ccccc3c(=O)c2O)c1	-	-	-	-	-	-	.
O=C(O)c1cccc2c1NC(C(=O)O)C1CC(Sc3ccccc3[N+](=O)[O-])C(Cl)C21 (centres undefined)	50	-	-	-	55	-	-
SMILES	Rv3671c protease	PrP 5UTR inh	PrPC surface inh	PriA SSB inh	FadD28 FP inh	Mtb UGM inh	Rv3671c confirm
Cn1nc(C2CCN(C(=O)c3ccc(OC(F)(F)F)cc3)CC2)n(-c2ccccc2)c1=O	.	.	.	-	.	.	.
c1ccc(-c2nnc(-c3ccccn3)s2)nc1	-	-	-	-	-	-	.
Cn1c(=O)cc2c3c(c(N4CCCCC4)ccc31)C(=O)c1ccccc1-2	52	.	-	-	32	-	-
CCN1C(=O)C(CC(=O)Nc2ccc(F)cc2)N(CCc2ccc(OC)cc2)C1=S (centres undefined)	51	-	-	-	-	-	-
Nc1cc(C(=O)O)c(N)c2c1C(=O)c1ccccc1C2=O	61	-	.	74	8.3	-	52
C=CCN1C(=O)CS/C1=N/NC(=O)c1ccccc1	.	.	.	-	.	.	.
O=C(CN1CC(=O)Oc2ccccc21)OCC(=O)c1ccccc1	-	-	-	92	-	-	.
COc1ccc(OC)c(-c2c3cc(O)c(=O)cc-3oc3cc(O)c(O)cc23)c1	63	-	.	-	102	-	76
O=C(NC1CCN(C(=O)c2cccc([N+](=O)[O-])c2)CC1)c1ccccc1	144	-	-	-	-	-	-
O=C(O)c1cc2ccccc2cn1	.	-	-	75!	-	.	.
